In all, about 39,000 sequences were measured (“fluorescence intensity (a.u.)”: median about 4,300, highest 2% from about 39,000 on). For the sample, the highest values were picked, then their nearest neighbours and some sequences at random.
biological target: T1, OsSMF1 (Oryza sativa, UniProt Q6ZLB0 1-436); assay: protein-binding microarray (RPBM); PBS, 2% BSA, 51.3 ng/ul salmon testes DNA, 50 uM zinc acetate, 200 nM TF, 25 C, 1 h; high values mean tight binding; details: protein: recombinant; tags: N-terminal polyhistidine and DsRed monomer fusion (pET32a); chain copies: 2; label: CyDye5-dUTP incorporated in the synthesized complementary strand; 3' TTTTT single-stranded linker to array surface; dsDNA, one strand shown
T1 sequence: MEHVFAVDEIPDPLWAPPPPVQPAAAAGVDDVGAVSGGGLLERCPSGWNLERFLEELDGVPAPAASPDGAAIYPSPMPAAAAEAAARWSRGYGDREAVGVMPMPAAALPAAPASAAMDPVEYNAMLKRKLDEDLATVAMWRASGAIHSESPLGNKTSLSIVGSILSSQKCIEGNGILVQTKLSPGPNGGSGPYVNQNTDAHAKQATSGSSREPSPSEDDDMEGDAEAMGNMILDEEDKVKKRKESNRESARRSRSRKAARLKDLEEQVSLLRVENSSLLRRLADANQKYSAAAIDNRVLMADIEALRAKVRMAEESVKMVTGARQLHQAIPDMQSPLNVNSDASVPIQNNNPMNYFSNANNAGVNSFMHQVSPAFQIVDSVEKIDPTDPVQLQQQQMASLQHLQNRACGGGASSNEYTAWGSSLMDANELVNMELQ
Procedure, shortened: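 For the binding signal, per-feature fluorescence intensity was read in arbitrary units on an Axon 4000B scanner. Before scanning, a 2% BSA-blocked custom Agilent array made double-stranded with Cy5-dUTP was washed after 1 h at 25 °C with 200 nM protein and 50 µM zinc acetate. The proteins were Ni–NTA-purified transcription factors with N-terminal polyhistidine and DsRed fusions, expressed in E. coli BL21-CodonPlus.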

Sequence	binding signal
GAAATTTTCAGGGTGTTACATAGATCAACTGAATTCCTTACGGAGTCACCTAGTGCAG	3550 fluorescence intensity (a.u.)
AAATGGATGATAAGTATAATTACTTAGAGCAAGTTTAATACGGAGTCACCTAGTGCAG	65500 fluorescence intensity (a.u.)
AAATTATGTCATTTTGATCAACAGTTGGTACAGTAGTACACGGAGTCACCTAGTGCAG	48000 fluorescence intensity (a.u.)
GATTCATTTAACAATTATATGAATGTGGGAAATGCTAGAACGGAGTCACCTAGTGCAG	44400 fluorescence intensity (a.u.)
TGATACGATGACGTTTGGGTGGTTGGATATATATCATGATCGGAGTCACCTAGTGCAG	5350 fluorescence intensity (a.u.)
ATGATCAGATACACACTCTGGCTTGGCTTGTAGCTGCAACCGGAGTCACCTAGTGCAG	50400 fluorescence intensity (a.u.)
CAGCTACCTCAGCGCCAACCGGACTGGCGCTGAGGTGGGACGGAGTCACCTAGTGCAG	39200 fluorescence intensity (a.u.)
TCCACCTGGGTTCAAATCCTAGATTTGACACGGGTGCTCGCGGAGTCACCTAGTGCAG	4830 fluorescence intensity (a.u.)
CGTGTGTAACTTTGGAACCTGCCACGGGAGAGCGAATTCCCGGAGTCACCTAGTGCAG	25500 fluorescence intensity (a.u.)
AATTATAAAATCCAGAAAATAAACTAAGAACTGAAAACTACGGAGTCACCTAGTGCAG	5060 fluorescence intensity (a.u.)
TGGAGGAAGTCAGTAGGATCCCACGTGTCATACTCACACCCGGAGTCACCTAGTGCAG	22200 fluorescence intensity (a.u.)
GAAAGGGATGGCTCACTTGAAACGTACTGCTCCCTGCCCCCGGAGTCACCTAGTGCAG	3160 fluorescence intensity (a.u.)
TGGATATACATATGCCATGTCGATTTTGTGCCGAAGTGGACGGAGTCACCTAGTGCAG	3330 fluorescence intensity (a.u.)
ATGAGTGTGAGTGTGGCATGCGTGCATGTGTAATAGTAAACGGAGTCACCTAGTGCAG	3480 fluorescence intensity (a.u.)
CCCCGCTTCGCCGCCGGCCGCCTCTCTCTTCTCAAGAGTCCGGAGTCACCTAGTGCAG	3340 fluorescence intensity (a.u.)
ATGGTTAGCATTAATCACTAATCACGTCATCATTAGTGCTCGGAGTCACCTAGTGCAG	4040 fluorescence intensity (a.u.)
ACGATCGGTGACGACGAGCGACGACGCGGCATGAAGACGCCGGAGTCACCTAGTGCAG	3300 fluorescence intensity (a.u.)
CATACATGGAAAAGACAAATCGCCTGGTGCATGAGGCGCTCGGAGTCACCTAGTGCAG	40600 fluorescence intensity (a.u.)
CTCGAGCCCGCGGATGGCGCCCCATGGCGTGGCGGCGGAGCGGAGTCACCTAGTGCAG	3820 fluorescence intensity (a.u.)
CAATCCGTTGATCGGGGTCGTAGTCCATCGACAGAAATTACGGAGTCACCTAGTGCAG	41800 fluorescence intensity (a.u.)
TTGCAGTGCCACCTCACCGCCACGTAGGATGATGACTAAGCGGAGTCACCTAGTGCAG	25800 fluorescence intensity (a.u.)

Sequence	binding signal
TCCCGCCACAAGCAACCAAGAAATCAAGAAACCGTTTCAGCGGAGTCACCTAGTGCAG	19600 fluorescence intensity (a.u.)
GCGAACACTGAGGTGTTGACGTTGCGCTCCGCCTCGCTGTCGGAGTCACCTAGTGCAG	3840 fluorescence intensity (a.u.)
GTGTGCTGTGTGTGGTCTGAGATGATGTGTACTGCTGCTACGGAGTCACCTAGTGCAG	3950 fluorescence intensity (a.u.)
TTCACAACACTTGCATGAACTCAGGTGTCAATGGTAAGGTCGGAGTCACCTAGTGCAG	3560 fluorescence intensity (a.u.)
TAGTTGTGACACGTAGAAGTTGAATTTTAACTTTTATGTTCGGAGTCACCTAGTGCAG	4370 fluorescence intensity (a.u.)
TTATTAAGCCTAATTAATCCATCATTAGTAAATATTTACTCGGAGTCACCTAGTGCAG	3780 fluorescence intensity (a.u.)
CATGGTGCGGGCCAGCTCAGCTGTGCACGTGGCATGCCACCGGAGTCACCTAGTGCAG	17200 fluorescence intensity (a.u.)
TGCATCACACGTACACATCTATCCATCGATCCAGTCCGCCCGGAGTCACCTAGTGCAG	4610 fluorescence intensity (a.u.)
ACCCCTGCGAATATATAATTTCCCCGCGAGGCCGCGAGCCCGGAGTCACCTAGTGCAG	47700 fluorescence intensity (a.u.)
ACCCACGCACTCACTGACGATGCAATGCGGCCATATGCTACGGAGTCACCTAGTGCAG	3240 fluorescence intensity (a.u.)
CATTATACATGTGTCATGTGTATTCGACTTCTGTGCTGCCCGGAGTCACCTAGTGCAG	4750 fluorescence intensity (a.u.)
GCCTTCCGTTCCGCTCCTCTACCGCCGCGTCAAGATTCCCCGGAGTCACCTAGTGCAG	4950 fluorescence intensity (a.u.)
CGCGGCGCGCACACGCCATGCCGGCATGCCGTGGCATACCCGGAGTCACCTAGTGCAG	3990 fluorescence intensity (a.u.)
GATGCAAAGAGAGCTACTAGCTGAGTTGGATGGAATTAACCGGAGTCACCTAGTGCAG	5550 fluorescence intensity (a.u.)
TAGATGTTACTCCCTCCGTCCCTTCGTCCTAAAATGTAGCCGGAGTCACCTAGTGCAG	35900 fluorescence intensity (a.u.)
GAGATTTGATGACTGGGATGCCACATGGACACCACGACAGCGGAGTCACCTAGTGCAG	13300 fluorescence intensity (a.u.)
TATAGTTGTGTACTAGTGTCACTCACGCCACCCGTCTCATCGGAGTCACCTAGTGCAG	3670 fluorescence intensity (a.u.)
TGAAAATTTGTACACGTAAGTAATAGATGGTACCAATAGACGGAGTCACCTAGTGCAG	5890 fluorescence intensity (a.u.)
AGTAAATCCACATCAACAGCATTCTGTTGTTAACTCTGCCCGGAGTCACCTAGTGCAG	6820 fluorescence intensity (a.u.)
TTCGCTGACACGCCCCGTCCACTCTTGTCCACGCTGCGCCCGGAGTCACCTAGTGCAG	3380 fluorescence intensity (a.u.)
GTTTTCGCTTGTACTTCACAGGCTGATCACGGTCAGTACTCGGAGTCACCTAGTGCAG	48700 fluorescence intensity (a.u.)

From article PMC7819943, “Rice protein-binding microarrays: a tool to detect cis-acting elements near promoter regions in rice”
